Test results as given in PubChem BioAssay (Tox21).
Inconclusive results are not listed. Active and inactive are the calls of the source. Unless noted, the call rests on the fitted dose curve; in most records, active means well fitted curve in the direction sought with a large enough effect in the repeat runs; inconclusive means weak or mixed curves; inactive means no such curve, though single readings can be large; an effect the other way counts as inactive or inconclusive.

Experiments:
[1] = qHTS assay to test for compound auto fluorescence at 535 nm (green) in HEK293 cells (AID 720680)
[2] = qHTS assay to test for compound auto fluorescence at 460 nm (blue) in HEK293 cell free culture (AID 720681)
Procedure, shortened: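 Test compounds were pinned into cell-free culture medium (DMEM with 10% FBS) and fluorescence was read directly at Ex/Em 405/460 nm. Signals were expressed as fluorescence equivalents of triamterene, with DMSO vehicle as control.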

[3] = qHTS assay to test for compound auto fluorescence at 535 nm (green) in HEK293 cell free culture (AID 720682)
Procedure, shortened: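 Read-out: 485/535 nm fluorescence intensity, calibrated against fluorescein. Medium only (DMEM + 10% FBS, no cells); test compound or DMSO vehicle added by pintool before plate reading.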

[4] = qHTS assay to test for compound auto fluorescence at 590 nm (red) in HEK293 cell free culture (AID 720683)
Procedure, shortened: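 Tox21 10K library compounds were pinned into cell-free DMEM with 10% FBS and fluorescence was read at excitation 540 nm. Activity is expressed as Rose Bengal sodium equivalency.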

[5] = qHTS assay to test for compound auto fluorescence at 590 nm (red) in HepG2 cell free culture (AID 720684)
Procedure, shortened: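 Ex 540 / Em 590 nm read of compound in cell-free MEM (10% FBS). Rose Bengal sodium reference.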

[6] = qHTS assay to test for compound auto fluorescence at 460 nm (blue) in HepG2 cell free culture (AID 720685)
Procedure, shortened: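 Cell-free plates of MEM plus 10% FBS received 23 nL compound or DMSO vehicle; blue-channel (405/460 nm) intensity scored against triamterene as reference fluorophore.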

[7] = qHTS assay to test for compound auto fluorescence at 535 nm (green) in HepG2 cell free culture (AID 720686)
[8] = qHTS assay to test for compound auto fluorescence at 460 nm (blue) in HepG2 cells (AID 720687)
Procedure, shortened: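 Cells (2,000/well in MEM with 10% FBS) attached overnight at 37 C, then were exposed to compound or DMSO for 1 hr at 37 C, 5% CO2. Fluorescence read at Ex/Em 405/460 nm, expressed as triamterene-equivalent signal.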

[9] = qHTS assay to identify small molecule antagonists of the glucocorticoid receptor (GR) signaling pathway - cell viability counter screen (AID 720693); further: nearly all actives have a fitted effect of over 55% in size; further: potency means the concentration at half of the fitted maximal effect
[10] = qHTS assay for identifying genotoxic compounds that show differential cytotoxicity against isogenic chicken DT40 cell lines with known DNA damage response pathways - wild type cell line (AID 743012); further: nearly all actives have a fitted effect of over 60% in size; further: potency means the concentration at half of the fitted maximal effect
Procedure, shortened: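 CellTiter-Glo luminescence readout of viability in wild type DT40 cells after 40 h compound exposure at 37 C/5% CO2; 300 cells/well; reagent incubated 30 min at room temperature before reading.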

[11] = qHTS assay to identify small molecule antagonists of the androgen receptor (AR) signaling pathway - cell viability counter screen (AID 743033; further: nearly all actives have a fitted effect of over 45% in size)
[12] = qHTS assay to identify small molecule antagonists of the androgen receptor (AR) signaling pathway using the MDA cell line - cell viability counter screen (AID 743041; further: nearly all actives have a fitted effect of over 45% in size; further: potency means the concentration at half of the fitted maximal effect)
Procedure, shortened: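 In this qHTS counter assay, fluorescence intensity after CellTiter-Fluor addition indicated viability of MDA-kb2 AR-luc cells given compounds and R1881 for 16 h at 37C.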

[13] = qHTS assay for identifying genotoxic compounds that show differential cytotoxicity against isogenic chicken DT40 cell lines with known DNA damage response pathways - Rad54/Ku70 mutant cell line (AID 743015); further: nearly all actives have a fitted effect of over 60% in size; further: potency means the concentration at half of the fitted maximal effect
[14] = molecular target: Androgen receptor (Homo sapiens) (UniProt P10275); assay: qHTS assay to identify small molecule agonists of the androgen receptor (AR) signaling pathway (AID 743036; active means well fitted activation curve with a large enough effect in the signal ratio in the repeat runs, with a control signal flat, not every such curve was filed as active; the % refers to the signal ratio)
Androgen receptor (Homo sapiens), sequence (P10275 whole entry, looked up): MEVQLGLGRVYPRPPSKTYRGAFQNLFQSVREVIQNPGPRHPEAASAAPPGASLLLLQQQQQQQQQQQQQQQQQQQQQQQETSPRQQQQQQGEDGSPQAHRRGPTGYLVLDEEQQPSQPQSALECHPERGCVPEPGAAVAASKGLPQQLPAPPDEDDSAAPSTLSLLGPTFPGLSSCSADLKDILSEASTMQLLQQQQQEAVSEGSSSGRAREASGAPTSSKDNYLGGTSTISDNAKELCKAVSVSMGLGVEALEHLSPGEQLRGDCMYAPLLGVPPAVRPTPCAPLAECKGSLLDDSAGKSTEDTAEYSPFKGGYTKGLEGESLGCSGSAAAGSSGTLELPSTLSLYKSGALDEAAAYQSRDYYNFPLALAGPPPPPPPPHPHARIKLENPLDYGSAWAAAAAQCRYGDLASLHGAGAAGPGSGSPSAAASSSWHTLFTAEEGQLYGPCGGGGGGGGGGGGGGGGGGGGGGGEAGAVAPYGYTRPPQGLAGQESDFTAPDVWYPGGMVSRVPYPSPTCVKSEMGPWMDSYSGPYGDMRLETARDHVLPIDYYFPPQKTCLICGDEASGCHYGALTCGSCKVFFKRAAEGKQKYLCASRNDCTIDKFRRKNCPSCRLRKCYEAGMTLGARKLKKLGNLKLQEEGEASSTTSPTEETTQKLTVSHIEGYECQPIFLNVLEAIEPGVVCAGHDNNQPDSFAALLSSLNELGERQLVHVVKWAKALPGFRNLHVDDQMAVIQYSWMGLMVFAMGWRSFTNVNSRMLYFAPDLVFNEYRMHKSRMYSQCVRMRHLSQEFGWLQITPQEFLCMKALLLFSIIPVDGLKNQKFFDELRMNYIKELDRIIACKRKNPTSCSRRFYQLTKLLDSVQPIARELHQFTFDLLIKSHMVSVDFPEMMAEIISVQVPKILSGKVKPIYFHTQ
Procedure, shortened: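 HEK293 cells stably carrying a UAS-driven beta-lactamase reporter (GeneBLAzer AR-UAS-bla-GripTite) were plated at 2,000 cells/well, rested 4 h at 37C, then exposed to compounds in DMSO for 16 h. LiveBLAzer B/G FRET substrate was added for 2 h at room temperature; fluorescence read.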

[15] = molecular target: Androgen receptor (Homo sapiens) (UniProt P10275); assay: qHTS assay to identify small molecule agonists of the androgen receptor (AR) signaling pathway using the MDA cell line (AID 743040; further: nearly all actives have a fitted effect of over 20% in size)
Procedure, shortened: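 Cell-based luciferase reporter: MDA-kb2, MMTV promoter (AR + GR response elements). 16 h compound exposure at 37C; ONE-Glo, 30 min RT, luminescence.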

[16] = qHTS assay for identifying genotoxic compounds that show differential cytotoxicity against isogenic chicken DT40 cell lines with known DNA damage response pathways - Rev3 mutant cell line (AID 743014); further: nearly all actives have a fitted effect of over 55% in size; further: potency means the concentration at half of the fitted maximal effect
[17] = molecular target: Glucocorticoid receptor (Homo sapiens) (UniProt P04150); assay: qHTS assay to identify small molecule agonists of the glucocorticoid receptor (GR) signaling pathway (AID 720691; active means well fitted activation curve with a large enough effect in the signal ratio in the repeat runs, not every such curve was filed as active; the % refers to the signal ratio); conditions: GR-bla HeLa, beta-lactamase reporter ratio, 18 h; activation: at 62.4 µM (top of the series)
Glucocorticoid receptor (Homo sapiens), sequence (P04150 whole entry, looked up): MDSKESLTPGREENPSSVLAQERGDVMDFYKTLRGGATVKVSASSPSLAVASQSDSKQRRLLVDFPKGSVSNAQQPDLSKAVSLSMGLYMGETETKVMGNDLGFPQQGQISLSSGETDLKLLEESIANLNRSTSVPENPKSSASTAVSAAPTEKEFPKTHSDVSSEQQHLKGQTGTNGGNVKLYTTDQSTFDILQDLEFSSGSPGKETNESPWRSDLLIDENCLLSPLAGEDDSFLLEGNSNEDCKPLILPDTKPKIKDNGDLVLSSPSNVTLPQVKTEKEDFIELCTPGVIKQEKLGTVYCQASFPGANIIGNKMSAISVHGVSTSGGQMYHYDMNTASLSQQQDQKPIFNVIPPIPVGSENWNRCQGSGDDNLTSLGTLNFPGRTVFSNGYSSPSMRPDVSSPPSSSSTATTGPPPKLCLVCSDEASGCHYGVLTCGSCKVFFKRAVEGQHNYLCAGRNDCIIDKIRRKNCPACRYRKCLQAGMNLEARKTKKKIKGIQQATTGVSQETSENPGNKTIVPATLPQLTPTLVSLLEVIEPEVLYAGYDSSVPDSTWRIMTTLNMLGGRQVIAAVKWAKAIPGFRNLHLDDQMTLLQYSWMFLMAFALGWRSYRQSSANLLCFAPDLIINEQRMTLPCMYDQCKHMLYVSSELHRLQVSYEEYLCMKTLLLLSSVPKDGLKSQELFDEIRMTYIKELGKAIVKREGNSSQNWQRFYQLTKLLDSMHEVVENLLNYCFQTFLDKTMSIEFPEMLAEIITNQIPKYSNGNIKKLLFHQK
Procedure, shortened: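 HeLa GR-bla reporter line; cells pre-incubated 4 h, compound in DMSO 18 h at 37 C; LiveBLAzer B/G FRET substrate 2 h RT; fluorescence intensity read-out.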

[18] = molecular target: Glucocorticoid receptor (Homo sapiens) (UniProt P04150); assay: qHTS assay to identify small molecule antagonists of the glucocorticoid receptor (GR) signaling pathway (AID 720692; active means well fitted inhibition curve with a large enough effect in the signal ratio in the repeat runs, not every such curve was filed as active; the % refers to the signal ratio)
Procedure, shortened: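 Read-out: beta-lactamase FRET substrate fluorescence, 2 h at room temperature, in HeLa cells stably carrying a GRE-driven bla reporter. Compounds were co-incubated with 5 nM dexamethasone agonist (final) for 18 h at 37 C.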

Measured: Potency

O=C(COc1ccc(Cl)cc1)OCCNC12CC3CC(CC(C3)C1)C2
not listed: [13] | [14] | [15] | [16] | [17] | [18]
inactive: all other assays above

C=C1C(=C/C=C2\CCC[C@]3(C)[C@@H]([C@H](C)/C=C/[C@H](C)C(C)C)CC[C@@H]23)C[C@@H](O)C[C@@H]1O
active: [10] 13.3 µM | [13] 16.8 µM
not listed: [9] | [11] | [16] | [17] | [18]
inactive: all other assays above

CCN(CC)CCOCCOC(=O)C(CC)(CC)c1ccccc1
active: [16] 1.88 µM | [13] 4.73 µM
not listed: [10] | [11] | [14] | [15] | [17] | [18]
inactive: all other assays above

CCC(=O)OCC(=O)[C@@]1(OC(=O)CC)[C@@H](C)C[C@H]2[C@@H]3CCC4=CC(=O)C=C[C@]4(C)[C@@]3(F)[C@@H](O)C[C@@]21C
active: [16] 29.8 µM | [13] 23.7 µM
not listed: [10] | [11] | [14] | [15] | [17] | [18]
inactive: all other assays above

CCCCCCCCCCCCCCCCOCCOCCOCCOCCOCCOCCOCCOCCOCCOCCOCCOCCOCCOCCOCCOCCOCCOCCOCCOCCO
inactive: [1] | [2] | [3] | [4] | [5] | [6] | [7] | [8]
active: [9] 13.4 µM | [10] 2.37 µM | [13] 29.8 µM | [12] 29.8 µM

CSc1nc2cc(Oc3cccc(Cl)c3Cl)c(Cl)cc2[nH]1
active: [9] 10.7 µM | [10] 18.8 µM | [13] 21.1 µM
not listed: [11] | [14] | [15] | [16] | [17] | [18]
inactive: all other assays above

CC(C)C(=O)OCC(=O)[C@@]12O[C@H](C3CCCCC3)O[C@@H]1C[C@H]1[C@@H]3CCC4=CC(=O)C=C[C@]4(C)[C@H]3[C@@H](O)C[C@@]12C
not listed: [9] | [10] | [13] | [14] | [15] | [17] | [18]
inactive: all other assays above

CO[C@H]1C[C@@H]2CC[C@@H](C)[C@@](O)(O2)C(=O)C(=O)N2CCCC[C@H]2C(=O)O[C@H]([C@H](C)C[C@@H]2CC[C@@H](OC(=O)C(C)(CO)CO)[C@H](OC)C2)CC(=O)[C@H](C)/C=C(\C)[C@@H](O)[C@@H](OC)C(=O)[C@H](C)C[C@H](C)/C=C/C=C/C=C/1C
not listed: [9] | [14] | [15] | [17] | [18]
inactive: all other assays above

C#C[C@]1(O)CC[C@H]2[C@@H]3CCC4=CCCC[C@@H]4[C@H]3C(=C)C[C@@]21CC
active: [16] 15 µM | [13] 21.1 µM
not listed: [9] | [10] | [14] | [15] | [17] | [18]
inactive: all other assays above

CC(=O)OC[C@H]1O[C@@H](O[C@H]2[C@H](O)[C@@H](OC(=O)c3ccccc3C(=O)O)[C@H](O)O[C@@H]2COC(C)=O)[C@H](O)[C@@H](OC(=O)c2ccccc2C(=O)O)[C@@H]1O
not listed: [6] | [11] | [14] | [15] | [16]
inactive: all other assays above

CCOC(=O)C1=C(COCCN)NC(C)=C(C(=O)OC)C1c1ccccc1Cl (stereo unspecified)
active: [10] 7.5 µM | [16] 13.3 µM | [13] 13.3 µM
not listed: [6] | [14] | [15] | [17] | [18]
inactive: all other assays above

CC(C)(C)CC(=O)OCC(=O)[C@@]12OC(C)(C)O[C@@H]1C[C@H]1[C@@H]3CCC4=CC(=O)C=C[C@]4(C)[C@@]3(F)[C@@H](O)C[C@@]12C
not listed: [6] | [14] | [15] | [17] | [18]
inactive: all other assays above

COc1ccccc1N1CCN(CCCC(=O)c2ccc(F)cc2)CC1
active: [10] 13.3 µM | [16] 11.9 µM | [13] 26.6 µM
not listed: [5] | [14] | [15]
inactive: all other assays above

CC[C@@H]1/C=C(\C)C[C@H](C)C[C@H](OC)[C@H]2O[C@@](O)(C(=O)C(=O)N3CCCC[C@H]3C(=O)O[C@H](/C(C)=C/[C@@H]3CC[C@@H](Cl)[C@H](OC)C3)[C@H](C)[C@@H](O)CC1=O)[C@H](C)C[C@@H]2OC
not listed: [6] | [14] | [15] | [17] | [18]
inactive: all other assays above
